AmpC detergent – inhibitors of E. coli AmpC beta-lactamase with detergent; AID 485294; P00811; AmpC hydrolysis of nitrocefin, absorbance 480 nm, 0.01% Triton; Potency, µM (top dose mostly 114 µM), inactives show at the highest dose activity change, negative = inhibition, hits mostly inhibitors; 370,000 tested, 0.041% active;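 also: 0% = no-compound wells and -100% = no-enzyme wells; nearly all actives have a fitted effect of over 25% in size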
Target sequence (P00811 whole entry, looked up): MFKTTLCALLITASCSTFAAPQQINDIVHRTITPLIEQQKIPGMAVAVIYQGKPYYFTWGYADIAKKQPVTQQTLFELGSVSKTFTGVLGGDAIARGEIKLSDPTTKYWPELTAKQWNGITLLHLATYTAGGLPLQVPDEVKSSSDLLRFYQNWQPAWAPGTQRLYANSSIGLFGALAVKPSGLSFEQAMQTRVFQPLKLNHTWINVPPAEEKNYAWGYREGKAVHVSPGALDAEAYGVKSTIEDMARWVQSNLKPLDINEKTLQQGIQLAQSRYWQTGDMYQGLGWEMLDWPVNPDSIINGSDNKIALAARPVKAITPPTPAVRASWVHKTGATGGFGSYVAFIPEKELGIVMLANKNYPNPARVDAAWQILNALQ
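AmpC (5.3 nM in the dispensed reagent) in 20 mM phosphate pH 7.0 with 0.01% (detergent screen) or 0.0001% Triton X-100 was preincubated with compounds for 15 min at room temperature. Nitrocefin was then added from an 800 uM solution, and hydrolysis was followed at 480 nm.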
VACV mCherry inh – inhibitors of vaccinia virus infection (mCherry reporter signal). Potency, µM (top dose mostly 36.5 µM), for inactives: at the top dose activity change, negative = inhibition, most hits filed as inhibitors. 310,000 tested, 0.63% active. Vaccinia virus mCherry reporter infection, fluorescence. AID 720579; calls by dose curve; tested in A549 cells; also: % is scaled to controls: 0 for no effect and ±100 for the full control effect; nearly all actives have a fitted effect of over 35% in size
SARS PLpro yeast – inhibitors of SARS-CoV papain-like protease in yeast | AID 485353 | S. cerevisiae expressing SARS-CoV PLpro, growth rescue | Potency, µM (highest dose often 32.9 µM), for inactives: at the highest dose activity, positive = growth rescue, most hits filed as activators | 330,000 tested, 0.19% active; calls by dose curve; also: 0% is about no effect; nearly all actives have a fitted effect of over 55% in size
Vaccinia Venus – inhibitors of vaccinia virus (Venus reporter). Vaccinia virus Venus reporter expression, fluorescence. Potency, µM (doses to about 36.5 µM), for inactives: at the top dose activity change, negative = inhibition, usual class: inhibitors. 330,000 tested, 0.46% active; calls by dose curve; tested in A549 cells; also: % is scaled to controls: 0 for no effect and ±100 for the full control effect; nearly all actives have a fitted effect of over 30% in size
AmpC inh no detg – inhibitors of E. coli AmpC beta-lactamase without detergent; P00811; AmpC nitrocefin hydrolysis, absorbance 480 nm, 0.0001% Triton; Potency, µM (doses to about 57.1 µM), for inactives: top-dose activity change, negative = inhibition, hits mostly inhibitors; 330,000 tested, 0.52% active; AID 485341;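 also: plate controls were no compound for no effect and no enzyme for full effect; nearly all actives have a fitted effect of over 20% in size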
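20 mM phosphate pH 7.0 + 0.01% (detergent screen) or 0.0001% Triton X-100; 5.3 nM AmpC reagent; cpd preinc 15 min RT; nitrocefin (800 uM stock) to start; A480 q20 s × 4 min; Activity was normalised to no-enzyme and no-compound control wells.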
An asterisk follows results filed as active; i = inactive; ? = inconclusive; / = no result given. Most compounds without a hit are left out; they make up all but 1.3% or so of the library. Unless noted, calls follow the shape of the dose curve; as a rule, active = well fitted curve in the direction sought with a large enough effect; inconclusive = small, poorly fitted or top-dose-only effect, or another doubt; inactive = no such curve, though single readings can be large; an effect the other way counts as inactive or inconclusive. Potency is read from the fitted curve at half-maximal effect.

SMILES | AmpC detergent | VACV mCherry inh | SARS PLpro yeast | Vaccinia Venus | AmpC inh no detg
Cc1nn(C)c(Cl)c1CN1CCOc2ccc(CN3CCC(Oc4cccnc4)CC3)cc2C1 | / | -20.0% | / | -19.4% | /
COc1ccc2c(c1)OC(C)CN(CCNC(=O)c1csc(-c3cccs3)n1)C2 (configuration not stated) | / | -5.6% | / | 13.6% | /
CCN(CC)S(=O)(=O)c1ccc(-c2nnc(SCC(=O)N3CCOCC3)o2)cc1 | -14.3% | 2.51µM* | -1.4% | 3.55µM* | 36.7%
CCc1ccccc1OCC(=O)Nc1ccc(S(N)(=O)=O)cc1 | 1.7% | / | -2.3% | / | -27.0%
Clc1ccc(CSc2cc3c(nn2)-c2ccccc2CC3)cc1Cl | 4.6% | / | -4.6% | 4.4% | 0.316µM*
N#CCCN1CCN(S(=O)(=O)c2ccc(S(=O)(=O)NCc3ccccc3)cc2)CC1 | ? | / | -6.0% | / | 10µM*
CC1=C(c2ccc(C)cc2)S(=O)(=O)NC1=NCc1ccccc1Cl | 3.4% | -28.9% | / | -26.4% | /
CCc1c(C)nc2[nH]nc(-c3ccccc3C)n2c1=O | -1.3% | / | -6.5% | -22.4% | 0.282µM*
CC[C@H](C)C1OC(=O)[C@@H](C)[C@@H](CC)NC(=O)[C@H](C)N(C)C(=O)C(C)(C)C(=O)C(C)NC(=O)[C@H](Cc2ccc(OC)cc2)N(C)C(=O)[C@H](C(C)C)N(C)C(=O)CNC(=O)[C@H](CC(C)C)N(C)C(=O)CNC1=O (some centres not stated) | / | 0.891µM* | / | 1µM* | /
C=Cc1ccc(Cn2c(C(=O)O)c(CNCc3ccc(F)cc3)c3ccc(C)cc32)cc1 | 9.6% | ? | / | ? | /
O=C(/C=C/c1ccc(F)cc1)NNC(=O)CCN1CCN(Cc2ccccc2)CC1 | 5.7% | 11.2µM* | 2.9% | ? | -0.7%
Cc1cccc(Nc2nc(N)nc(CCl)n2)c1 | -0.3% | ? | -0.7% | ? | -16.2%
CN(C)CCOc1ccc(-c2c(-c3ccccc3)sc3ccccc23)cc1 | / | ? | 3.3% | 12.6µM* | 59.2%
Cc1cccc(NC(=S)N/N=C/c2c[nH]c3ccccc23)c1 | -6.6% | ? | -89.5% | ? | 15.8µM*
Cc1cnc(C)c(-c2cccc3c2OC(CNC(=O)C[C@@H]2C[C@@H](C)NC(=S)N2)C3)n1 (some centres not stated) | / | -9.8% | / | 2.9% | /
O=[N+]([O-])c1ccc(Nc2ccc3ccccc3c2)nc1 | 0.6% | -20.6% | -0.2% | -7.8% | 0.316µM*
CC[C@H](C)[C@@H](NC(=O)O[C@@H]1C(=O)c2cc(Br)ccc2O[C@H]1c1ccc2c(c1)OCO2)C(=O)OC | -8.2% | / | -5.9% | / | 35.5µM*
Cc1cnc(C)c(-c2ccc(F)c3c2OC(CNC(=O)Cc2c(C)[nH]c4ccccc24)C3)n1 (configuration not stated) | / | -13.4% | / | -1.8% | /
COC(=O)c1c(OCc2ccccn2)cc(=O)n2c1CCN(Cc1ccc3c(c1)CCCN3C)CC2 | / | -15.4% | / | -8.3% | /
CSc1ccccc1NC(=O)c1cc(CC(C)C)on1 | 4.3% | i | -8.2% | -9.5% | 10µM*
Cc1c(NC(=S)N/N=C/c2ccc(Br)cc2)c(=O)n(-c2ccccc2)n1C | 2.3% | -12.5% | 1.1% | -19.0% | -21.2%
COc1cc(=O)n2c(c1C(=O)NC(C)c1ccco1)CCN(C(=O)c1ccccc1SC)CC2 (configuration not stated) | / | i | / | 0.0% | /
O=C(CCS(=O)(=O)c1ccccc1)N(CCCN1CCOCC1)c1nc2ccccc2s1 | -5.1% | -14.1% | -5.8% | -25.5% | 200.7%
Cc1cc2c(s1)c1c(C)nn(Cc3ccccc3F)c(=O)c1n2C | -7.8% | / | 5.01µM* | / | -16.6%
O=C(NCCN1Cc2ccccc2OC(c2ccsc2)C1)c1ccc2[nH]ccc2c1 (configuration not stated) | / | -15.1% | / | 1.4% | /
SMILES | AmpC detergent | VACV mCherry inh | SARS PLpro yeast | Vaccinia Venus | AmpC inh no detg
O=c1cc(CO)oc(C(Nc2ccccn2)c2ccc(F)cc2)c1O (configuration not stated) | -8.3% | / | -0.8% | / | -19.8%
Cc1cc(C(=O)Nc2c(C)n(C)n(-c3ccccc3)c2=O)c(C)o1 | 2.6% | / | 2.3% | / | 0.159µM*
CN1CC[C@]23c4ccccc4N[C@H]1[C@]21CCN(C)[C@H]3Nc2ccccc21 | ? | -19.2% | / | -9.8% | -22.4%
COc1ccc(-c2ccnc(-n3ncc(C(=O)NCc4cccnc4)c3C3CC3)n2)cc1F | / | -27.3% | / | -9.2% | /
COc1ccc(C(c2oc(CO)cc(=O)c2O)c2oc(CO)cc(=O)c2O)cc1OC | -5.7% | i | 7.94µM* | -3.7% | 1.2%
COC(=O)C1CC23C=CCN4CCC5(c6ccccc6NC15C2C)C43 (configuration not stated) | -10.6% | 12.6µM* | 1.9% | ? | 104.8%
Cc1c(NC(=S)N/N=C\c2ccccc2O)c(=O)n(-c2ccccc2)n1C | ? | 12.6µM* | 3.0% | ? | -34.3%
CCOC(=O)N1CCC(NC(=O)C2CCCN(C(=O)c3cc4sccc4n3C)C2)CC1 (configuration not stated) | -13.5% | -16.8% | 7.0% | 0.8% | 0.562µM*
c1ccc(-c2sc3ccccc3c2-c2ccc(OCCN3CCCCC3)cc2)cc1 | / | -14.8% | 0.4% | -18.3% | -11.6%
CCC(CC)C(=O)Nc1ccc2nc(SCC(=O)N3CCCC3)sc2c1 | -1.0% | -4.9% | / | -2.7% | /
CCC(C)C1NC(=O)C2CCCN2C(=O)C(CC(C)C)OC(=O)CCNC(=O)C(C)N(C)C(=O)C(C(C)C)N(C)C1=O (configuration not stated) | / | -26.4% | / | -27.5% | /
CCCc1cc(C(=O)NCCc2ccccc2)no1 | -3.6% | i | -6.8% | 5.2% | 11.2µM*
Fc1ccc(C2=NNC(=NCc3ccccc3)SC2)cc1F | 0.3% | -8.3% | 0.6% | -14.4% | 17.8µM*
C#CCn1c(=NC(=O)c2ccc(S(=O)(=O)N3CCc4ccccc4C3)cc2)sc2cc(S(N)(=O)=O)ccc21 | -13.8% | 6.31µM* | -7.7% | 7.94µM* | -28.8%
Cc1ccc2nc(-c3ccc(SCC(=O)Nc4ccc5c(c4)OCCO5)nc3)[nH]c2c1 | ? | -25.5% | -16.8% | -13.5% | -26.8%
Cc1ccc2nc(-c3ccc(SCC(=O)Nc4nc(C)cs4)nc3)[nH]c2c1 | ? | ? | 3.5% | ? | -9.9%
O=c1[nH]c(Nc2ccccc2Cl)cc2ccccc12 | / | -13.5% | / | -20.3% | /
Cc1cc2c(s1)c1c(C)nn(Cc3ccc(F)cc3)c(=O)c1n2C | 3.3% | / | 4.0% | / | -23.0%
COc1ccc(O)c(C(=O)c2coc(=N)c(C(=O)Nc3ccc(SC(F)F)cc3)c2)c1 | 5.1% | -28.3% | 1.0% | -19.0% | 14.1µM*
COCCNC(=O)c1cn(C2CCN(C3CCCC3)CC2)nn1 | / | -5.8% | / | 4.1% | /
Clc1cccc(Cl)c1CSc1cc2c(nn1)-c1ccccc1CC2 | -6.7% | / | -1.6% | / | -15.3%
COc1cc(CN2CCOc3ccc(C(O)c4cccnc4)cc3C2)cc(OC)c1 (configuration not stated) | / | -10.3% | / | 5.2% | /

Bioassay records deposited in PubChem by National Center for Advancing Translational Sciences (NCATS).
